Assay results: PubChem BioAssay (EPA / NIEHS)
Several values for one entry are separate records, joined by “and”; a condition that tells them apart may be missing. Equal values may be shown once. Where a structure was tested more than once in an assay, its records may differ in their call. Activity calls are given as the source filed them. Rule for the calls: active = hit-call score of the fitted dose curve at least 0.9, where 1 is the maximum; inactive = score below 0.9.

Key:
Conditions in all cases: mRNA level, 48 h; actives raise or lower the signal
[1] = read-out: Cytochrome P450 7A1 (Homo sapiens) (UniProt P22680); test: LTEA_HepaRG_CYP7A1: Life Technologies and Expression Analysis (LTEA) Assay for Cytochrome P450 7A1 (CYP7A1) using HepaRG (AID 2283496)
How it was run: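 HepaRG cells plated 48 h, then switched to serum-free induction medium and exposed in duplicate for 48 h to 8-point half-log series from 100 uM in 0.5% DMSO. CYP7A1 mRNA by qRT-PCR (TaqMan), normalized to ACTB/GAPDH/POLR2A; bidirectional fit versus DMSO.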

[2] = read-out: Glutathione S-Transferase (GSTA2), GSTA2 (gene 2939); test: LTEA_HepaRG_GSTA2: Life Technologies and Expression Analysis (LTEA) Assay for Glutathione S-Transferase (GSTA2) using HepaRG (AID 2283497)
How it was run: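 Human HepaRG cells, plated 48 h, then exposed in serum-free induction medium for 48 h to eight half-log concentrations up to 100 uM in 0.5% DMSO, duplicate. GSTA2 mRNA by qRT-PCR, normalized to ACTB/GAPDH/POLR2A; bidirectional fit versus DMSO.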

[3] = read-out: Glutamate-cysteine ligase catalytic (GCLC), GCLC (gene 2729); test: LTEA_HepaRG_GCLC: Life Technologies and Expression Analysis (LTEA) Assay for Glutamate-cysteine ligase catalytic (GCLC) using HepaRG (AID 2283498)
How it was run: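 Differentiated human HepaRG cells, plated 48 h then switched to serum-free induction medium, were exposed in duplicate for 48 h to 8 half-log concentrations topping at 100 uM in 0.5% DMSO. GCLC mRNA was quantified by qRT-PCR against ACTB, GAPDH and POLR2A.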

[4] = read-out: Glutamate-cysteine ligase regulatory (GCLM), GCLM (gene 2730); test: LTEA_HepaRG_GCLM: Life Technologies and Expression Analysis (LTEA) Assay for Glutamate-cysteine ligase regulatory (GCLM) using HepaRG (AID 2283500)
How it was run: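 Differentiated HepaRG cells exposed 48 h in serum-free induction medium to eight half-log concentrations up to 100 uM (0.5% DMSO). GCLM mRNA by TaqMan qRT-PCR, normalized to ACTB, GAPDH and POLR2A; bidirectional fit versus DMSO.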

[5] = read-out: Glutathione S-transferase M3 (GSTM3), GSTM3 (gene 2947); test: LTEA_HepaRG_GSTM3: Life Technologies and Expression Analysis (LTEA) Assay for Glutathione S-transferase M3 (GSTM3) using HepaRG (AID 2283501)
How it was run: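 GSTM3 transcript levels came from Fluidigm TaqMan qRT-PCR normalized to three housekeeping genes, fitted in both directions against DMSO. HepaRG cultures received chemicals for 48 h in serum-free induction medium (0.5% DMSO), 8 half-log concentrations up to 100 uM, duplicate.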

[6] = read-out: Heat shock 70 kDa protein 1 (HSPA1A), gene 3303; test: LTEA_HepaRG_HSPA1A: Life Technologies and Expression Analysis (LTEA) Assay for Heat shock 70 kDa protein 1 (HSPA1A) using HepaRG (AID 2283502)
How it was run: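 Human HepaRG cells in serum-free induction medium were exposed in duplicate for 48 h to 8 half-log concentrations, highest 100 uM, in 0.5% DMSO. HSPA1A mRNA read by TaqMan qRT-PCR, normalized to ACTB, GAPDH, POLR2A, fitted bidirectionally against DMSO.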

[7] = read-out: Hypoxia-inducible factor 1-alpha (Homo sapiens) (UniProt Q16665); test: LTEA_HepaRG_HIF1A: Life Technologies and Expression Analysis (LTEA) Assay for Hypoxia-inducible factor 1 (HIF1A) Trancription factor using HepaRG (AID 2283503)
How it was run: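 Differentiated HepaRG cells in serum-free induction medium exposed 48 h, in duplicate, to 8-point half-log series from 100 uM in 0.5% DMSO. HIF1A mRNA measured by TaqMan qRT-PCR, normalized to ACTB/GAPDH/POLR2A, fitted bidirectionally versus DMSO.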

[8] = read-out: 3-Hydroxy-3-Methylglutaryl-CoA Synthase 2 (HMGCS2), HMGCS2 (gene 3158); test: LTEA_HepaRG_HMGCS2: Life Technologies and Expression Analysis (LTEA) Assay for 3-Hydroxy-3-Methylglutaryl-CoA Synthase 2 (HMGCS2) using HepaRG (AID 2283504)
How it was run: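 Readout is HMGCS2 transcript by qRT-PCR, housekeeping-normalised (ACTB/GAPDH/POLR2A) and fitted bidirectionally against 0.5% DMSO. Differentiated HepaRG cells received chemicals 48 h, duplicate wells, eight half-log concentrations topping at 100 uM.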

HGF (gene 3082) = test: LTEA_HepaRG_HGF: Life Technologies and Expression Analysis (LTEA) Assay for Hepatocyte Growth Facto (HGF) using HepaRG (AID 2283505)
How it was run: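 HGF transcript was quantified by TaqMan qRT-PCR against three housekeeping genes after 48 h treatment of HepaRG cells. Exposure ran in duplicate over eight half-log steps topping at 100 uM in 0.5% DMSO vehicle.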

[9] = read-out: Insulin Like Growth Factor 1 (IGF1), IGF1 (gene 3479); test: LTEA_HepaRG_IGF1: Life Technologies and Expression Analysis (LTEA) Assay for Insulin Like Growth Factor 1 (IGF1) using HepaRG (AID 2283506)
How it was run: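 Differentiated HepaRG cells in serum-free induction medium, exposed 48 h in duplicate to 8 half-log concentrations up to 100 uM in 0.5% DMSO. IGF1 mRNA by Fluidigm qRT-PCR, normalised to ACTB, GAPDH and POLR2A.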

[10] = read-out: Intercellular Adhesion Molecule 1 (ICAM1), ICAM1 (gene 3383); test: LTEA_HepaRG_ICAM1: Life Technologies and Expression Analysis (LTEA) Assay for Intercellular Adhesion Molecule 1 (ICAM1) using HepaRG (AID 2283507)
How it was run: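 ICAM1 transcript levels measured by qRT-PCR, normalized to three housekeeping genes (ACTB, GAPDH, POLR2A), after 48 h chemical exposure of HepaRG cells. Duplicate eight-point half-log series from 100 uM in 0.5% DMSO; gain or loss fitted against vehicle.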

[11] = read-out: Insulin-like growth factor-binding protein 1 (IGFBP1), IGFBP1 (gene 3484); test: LTEA_HepaRG_IGFBP1: Life Technologies and Expression Analysis (LTEA) Assay for Insulin-like growth factor-binding protein 1 (IGFBP1) using HepaRG (AID 2283508)
How it was run: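 Read-out is qRT-PCR transcript level normalized to three housekeeping genes, fitted in both directions against 0.5% DMSO. Differentiated HepaRG cells received eight half-log concentrations (top 100 uM) in duplicate for 48 h in serum-free induction medium.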

[12] = read-out: Interleukin 6 (IL6), IL6 (gene 3569); test: LTEA_HepaRG_IL6: Life Technologies and Expression Analysis (LTEA) Assay for Interleukin 6 (IL6) using HepaRG (AID 2283509)
How it was run: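 Differentiated human HepaRG cells, plated 48 h then switched to serum-free induction medium, were exposed in duplicate for 48 h to eight half-log concentrations up to 100 uM in 0.5% DMSO. IL6 mRNA measured by qRT-PCR, normalized to ACTB/GAPDH/POLR2A.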

[13] = read-out: Interleukin 6 Receptor (IL6R), IL6R (gene 3570); test: LTEA_HepaRG_IL6R: Life Technologies and Expression Analysis (LTEA) Assay for Interleukin 6 Receptor (IL6R) using HepaRG (AID 2283510)
How it was run: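 Differentiated HepaRG cells, plated 48 h, then exposed in duplicate for 48 h in serum-free induction medium to 8 half-log concentrations (top 100 uM, 0.5% DMSO). IL6R mRNA measured by TaqMan qRT-PCR, normalized to ACTB/GAPDH/POLR2A; bidirectional fit vs DMSO.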

[14] = read-out: Potassium channel subfamily K member 1 (KCNK1), KCNK1 (gene 3775); test: LTEA_HepaRG_KCNK1: Life Technologies and Expression Analysis (LTEA) Assay for Potassium channel subfamily K member 1 (KCNK1) using HepaRG (AID 2283511)
How it was run: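 Differentiated human HepaRG cells in serum-free induction medium were exposed in duplicate for 48 h to 8 half-log concentrations up to 100 uM in 0.5% DMSO. KCNK1 mRNA was measured by TaqMan qRT-PCR, normalized to ACTB, GAPDH and POLR2A, and fitted bidirectionally versus DMSO.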

[15] = read-out: Keratin 19 (KRT19), KRT19 (gene 3880); test: LTEA_HepaRG_KRT19: Life Technologies and Expression Analysis (LTEA) Assay for Keratin 19 (KRT19) using HepaRG (AID 2283512)
How it was run: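 KRT19 transcript measured by TaqMan qRT-PCR, referenced to three housekeeping genes, after HepaRG cells received test chemicals for 48 h. Eight half-log concentrations, top 100 uM, 0.5% DMSO vehicle; increases and decreases both fitted.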

[16] = read-out: JUN Transcription Factor, JUN (gene 3725); test: LTEA_HepaRG_JUN: Life Technologies and Expression Analysis (LTEA) Assay for JUN Transcription Factor using HepaRG (AID 2283513)
How it was run: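 HepaRG cells, 48 h post-plating, exposed 48 h in serum-free induction medium to 8-point half-log series (top 100 uM, 0.5% DMSO), duplicate; mRNA by qRT-PCR (TaqMan, Fluidigm), normalized to ACTB/GAPDH/POLR2A; bidirectional fit vs DMSO.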

[17] = read-out: Lipase C (LIPC), LIPC (gene 3990); test: LTEA_HepaRG_LIPC: Life Technologies and Expression Analysis (LTEA) Assay for Lipase C (LIPC) using HepaRG (AID 2283514)
How it was run: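 Differentiated human HepaRG cells in serum-free induction medium were exposed in duplicate for 48 h to eight concentrations (top 100 uM, half-log steps, 0.5% DMSO). LIPC mRNA was quantified by TaqMan qRT-PCR, normalized to ACTB, GAPDH and POLR2A, with bidirectional fitting versus DMSO.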

[18] = read-out: Lipoprotein lipase (LPL), LPL (gene 4023); test: LTEA_HepaRG_LPL: Life Technologies and Expression Analysis (LTEA) Assay for Lipoprotein lipase (LPL) using HepaRG (AID 2283515)
How it was run: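 Differentiated human HepaRG cells in serum-free induction medium were exposed in duplicate for 48 h to eight half-log concentrations (top 100 uM) in 0.5% DMSO. LPL mRNA was quantified by TaqMan qRT-PCR, normalized to ACTB, GAPDH and POLR2A.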

Measured: AC50

Chain of Hypoxia-inducible factor 1-alpha (Homo sapiens) (Q16665 whole entry, looked up): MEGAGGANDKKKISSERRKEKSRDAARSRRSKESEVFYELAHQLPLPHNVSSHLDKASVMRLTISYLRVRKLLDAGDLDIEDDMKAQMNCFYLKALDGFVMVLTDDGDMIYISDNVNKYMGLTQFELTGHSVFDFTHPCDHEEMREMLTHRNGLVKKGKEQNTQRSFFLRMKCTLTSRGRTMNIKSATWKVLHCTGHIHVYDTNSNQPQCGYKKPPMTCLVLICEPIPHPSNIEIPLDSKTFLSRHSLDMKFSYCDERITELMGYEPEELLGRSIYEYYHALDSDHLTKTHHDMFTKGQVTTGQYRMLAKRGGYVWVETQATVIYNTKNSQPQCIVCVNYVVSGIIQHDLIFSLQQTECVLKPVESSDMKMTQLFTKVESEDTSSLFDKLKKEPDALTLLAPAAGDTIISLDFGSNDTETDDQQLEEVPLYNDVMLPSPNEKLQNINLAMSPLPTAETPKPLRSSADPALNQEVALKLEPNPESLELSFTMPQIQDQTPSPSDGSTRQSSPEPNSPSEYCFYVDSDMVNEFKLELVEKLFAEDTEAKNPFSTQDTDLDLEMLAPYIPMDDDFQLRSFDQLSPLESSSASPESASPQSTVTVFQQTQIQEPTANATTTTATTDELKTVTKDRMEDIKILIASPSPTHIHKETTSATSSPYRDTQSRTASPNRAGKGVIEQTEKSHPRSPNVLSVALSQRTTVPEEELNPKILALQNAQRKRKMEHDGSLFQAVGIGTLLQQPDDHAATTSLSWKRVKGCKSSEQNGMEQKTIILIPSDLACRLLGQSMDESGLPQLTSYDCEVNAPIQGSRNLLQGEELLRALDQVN

C=CCC1=C(C)C(OC(=O)C2C(C=C(C)C)C2(C)C)CC1=O (stereo not given)
active: [1] 3.67 µM and 72.6 µM and 19.4 µM | [2] 84.3 µM | [8] 82.1 µM and 80.4 µM and 87.9 µM | [9] 79.6 µM and 72 µM and 50 µM | [12] 50 µM and 74.3 µM | [15] 50 µM and 88.1 µM and 40.4 µM | [17] 84 µM
inactive: [2] | [3] | [4] | [5] | [6] | [7] | HGF (gene 3082) | [10] | [11] | [12] | [13] | [14] | [16] | [17] | [18]

Oc1ccccc1-c1ccccc1
not listed: [18]
inactive: all other assays above

CCON=C(CC)C1=C(O)CC(c2c(C)cc(C)cc2C)CC1=O (stereo not given)
inactive: all assays above

COP(=S)(OC)Oc1nc(Cl)c(Cl)cc1Cl
inactive: all assays above

CCCC1COC(Cn2cncn2)(c2ccc(Cl)cc2Cl)O1 (stereo not given)
active: [1] 60.9 µM | [2] 37 µM | [4] 50 µM | [5] 64.5 µM | [6] 90.5 µM | [7] 50 µM | [8] 36.5 µM | HGF (gene 3082) 50 µM | [9] 25.5 µM | [10] 77.1 µM | [11] 34.4 µM | [12] 83.2 µM | [15] 1.12 µM | [17] 35.8 µM | [18] 27.8 µM
inactive: [3] | [13] | [14] | [16]

O=C(O)COc1nc(Cl)c(Cl)cc1Cl
inactive: all assays above

CCNc1nc(Cl)nc(NC(C)C)n1
active: [9] 50 µM | [15] 26.1 µM
inactive: all other assays above
